Assay results from publication PMC11062922 (Nature Chemical Biology, 2023).
Like-named read-outs stand apart in the source and are kept apart here.

Columns and labels:
Set-up in all cases: species or system human, MV4-11 + K-562 + COLO205 + SK-N-BE2 + OVCAR-8
[1] = tested on: ADRBK1; settings: read-out: apparent Kd, n = 1
[2] = tested on: AGPS; settings: read-out: apparent Kd; compound concentrations:100 nM and 1000 nM (sheet 'Samples'); n = 1
[3] = tested on: AKT1; settings: read-out: apparent Kd; compound concentrations:100 nM and 1000 nM (sheet 'Samples'); n = 1
[4] = tested on: AKT2; settings: read-out: apparent Kd; compound concentrations:100 nM and 1000 nM (sheet 'Samples'); n = 1
[5] = tested on: AKT3; settings: read-out: apparent Kd; compound concentrations:100 nM and 1000 nM (sheet 'Samples'); n = 1
[6] = tested on: CDK16; settings: read-out: apparent Kd; compound concentrations:100 nM and 1000 nM (sheet 'Samples'); n = 1
[7] = tested on: CDK17; settings: read-out: apparent Kd; compound concentrations:100 nM and 1000 nM (sheet 'Samples'); n = 1
[8] = tested on: T1, DJA1; settings: read-out: apparent Kd, n = 1
T1 construct: gene DNAJA1

[9] = tested on: FLT3; settings: read-out: apparent Kd; compound concentrations:100 nM and 1000 nM (sheet 'Samples'); n = 1
[10] = tested on: ILK; settings: read-out: apparent Kd; compound concentrations:100 nM and 1000 nM (sheet 'Samples'); n = 1
[11] = tested on: MAP2K1; settings: read-out: apparent Kd; compound concentrations:100 nM and 1000 nM (sheet 'Samples'); n = 1
[12] = tested on: MAP2K2; settings: read-out: apparent Kd; compound concentrations:100 nM and 1000 nM (sheet 'Samples'); n = 1
[13] = tested on: NNT; settings: read-out: apparent Kd; compound concentrations:100 nM and 1000 nM (sheet 'Samples'); n = 1
[14] = tested on: NQO1; settings: read-out: apparent Kd; compound concentrations:100 nM and 1000 nM (sheet 'Samples'); n = 1
[15] = tested on: PDGFRB; settings: read-out: apparent Kd; compound concentrations:100 nM and 1000 nM (sheet 'Samples'); n = 1
[16] = tested on: PIP4K2C; settings: read-out: apparent Kd; compound concentrations:100 nM and 1000 nM (sheet 'Samples'); n = 1
[17] = tested on: PRKAG1; settings: read-out: apparent Kd; compound concentrations:100 nM and 1000 nM (sheet 'Samples'); n = 1
[18] = tested on: PRKAG2; settings: read-out: apparent Kd; compound concentrations:100 nM and 1000 nM (sheet 'Samples'); n = 1
[19] = tested on: PYGL; settings: read-out: apparent Kd; compound concentrations:100 nM and 1000 nM (sheet 'Samples'); n = 1
[20] = tested on: RIOK2; settings: read-out: apparent Kd; compound concentrations:100 nM and 1000 nM (sheet 'Samples'); n = 1
[21] = tested on: STK26; settings: read-out: apparent Kd; compound concentrations:100 nM and 1000 nM (sheet 'Samples'); n = 1
[22] = tested on: VDAC3; settings: read-out: apparent Kd; compound concentrations:100 nM and 1000 nM (sheet 'Samples'); n = 1
[23] = tested on: CDK10; settings: read-out: apparent Kd; compound concentrations: 100 nM and 1000 nM (sheet 'Samples'), CATDS: 0.80077145880212897; n = 1
[24] = tested on: PRKAA2; settings: read-out: apparent Kd; compound concentrations: 100 nM and 1000 nM (sheet 'Samples'), CATDS: 0.26734267999924899; n = 1
[25] = tested on: ADK; settings: read-out: apparent Kd; compound concentrations: 100 nM and 1000 nM (sheet 'Samples'), CATDS: 3.8521875066841203E-2; n = 1
[26] = tested on: COX5A; settings: read-out: apparent Kd; compound concentrations: 100 nM and 1000 nM (sheet 'Samples'), CATDS: 3.6331945852285497E-2; n = 1
[27] = tested on: CSNK1A1; settings: read-out: apparent Kd; compound concentrations: 100 nM and 1000 nM (sheet 'Samples'), CATDS: 6.6366617124681102E-2; n = 1
[28] = tested on: CSNK1D; settings: read-out: apparent Kd; compound concentrations: 100 nM and 1000 nM (sheet 'Samples'), CATDS: 0.21669980545697101; n = 1
[29] = tested on: CSNK1E; settings: read-out: apparent Kd; compound concentrations: 100 nM and 1000 nM (sheet 'Samples'), CATDS: 0.13524385654208201; n = 1
[30] = tested on: CSNK1G1; settings: read-out: apparent Kd; compound concentrations: 100 nM and 1000 nM (sheet 'Samples'), CATDS: 3.36950722911461E-2; n = 1
[31] = tested on: CSNK1G3; settings: read-out: apparent Kd; compound concentrations: 100 nM and 1000 nM (sheet 'Samples'), CATDS: 3.7890071369445298E-2; n = 1
[32] = tested on: MAP4K5; settings: read-out: apparent Kd; compound concentrations: 100 nM and 1000 nM (sheet 'Samples'), CATDS: 3.4056635134305298E-2; n = 1
[33] = tested on: MAPK10; settings: read-out: apparent Kd; compound concentrations: 100 nM and 1000 nM (sheet 'Samples'), CATDS: 4.2468368704664097E-2; n = 1
[34] = tested on: MAPK11; settings: read-out: apparent Kd; compound concentrations: 100 nM and 1000 nM (sheet 'Samples'), CATDS: 0.108415283939704; n = 1
[35] = tested on: MAPK14; settings: read-out: apparent Kd; compound concentrations: 100 nM and 1000 nM (sheet 'Samples'), CATDS: 0.505182268244599; n = 1
[36] = tested on: MAPK9; settings: read-out: apparent Kd; compound concentrations: 100 nM and 1000 nM (sheet 'Samples'), CATDS: 5.19093996737921E-2; n = 1
[37] = tested on: MAPKAPK2; settings: read-out: apparent Kd; compound concentrations: 100 nM and 1000 nM (sheet 'Samples'), CATDS: 0.16433458855485; n = 1
[38] = tested on: NLK; settings: read-out: apparent Kd; compound concentrations: 100 nM and 1000 nM (sheet 'Samples'), CATDS: 5.68204402660955E-2; n = 1
[39] = tested on: PKN3; settings: read-out: apparent Kd; compound concentrations: 100 nM and 1000 nM (sheet 'Samples'), CATDS: 3.0507466694278802E-2; n = 1
[40] = tested on: PRKCA; settings: read-out: apparent Kd; compound concentrations: 100 nM and 1000 nM (sheet 'Samples'), CATDS: 4.1145920495800903E-2; n = 1
[41] = tested on: PRKCB; settings: read-out: apparent Kd; compound concentrations: 100 nM and 1000 nM (sheet 'Samples'), CATDS: 3.4087347473579097E-2; n = 1
[42] = tested on: PRKD2; settings: read-out: apparent Kd; compound concentrations: 100 nM and 1000 nM (sheet 'Samples'), CATDS: 3.50594175571005E-2; n = 1
[43] = tested on: PRKD3; settings: read-out: apparent Kd; compound concentrations: 100 nM and 1000 nM (sheet 'Samples'), CATDS: 3.1320583757310602E-2; n = 1
[44] = tested on: RIPK2; settings: read-out: apparent Kd; compound concentrations: 100 nM and 1000 nM (sheet 'Samples'), CATDS: 4.9528140659543501E-2; n = 1
[45] = compound concentrations:100 nM and 1000 nM (sheet 'Samples')

Which results are given for `NS(=O)(=O)c1ccc(Nc2ncc(-c3ccccc3)o2)cc1` [GW572399X]?
potency estimated from few doses [1, 45]: 1.91 µM; potency estimated from few doses [2]: 2.05 µM; potency estimated from few doses [3]: 1.96 µM; potency estimated from few doses [4]: 1.97 µM; potency estimated from few doses [5]: 1.56 µM; potency estimated from few doses [6]: 1.76 µM; potency estimated from few doses [7]: 2.1 µM; potency estimated from few doses [8, 45]: 1.31 µM; potency estimated from few doses [9]: 0.164 µM; potency estimated from few doses [10]: 1.87 µM; potency estimated from few doses [11]: 1.42 µM; potency estimated from few doses [12]: 1.74 µM; potency estimated from few doses [13]: 1.77 µM; potency estimated from few doses [14]: 1.9 µM; potency estimated from few doses [15]: 1.48 µM; potency estimated from few doses [16]: 2.29 µM; potency estimated from few doses [17]: 1.79 µM; potency estimated from few doses [18]: 1.38 µM; potency estimated from few doses [19]: 1.9 µM; potency estimated from few doses [20]: 2.16 µM; potency estimated from few doses [21]: 1.4 µM; potency estimated from few doses [22]: 1.58 µM

For `CS(=O)(=O)Nc1ccc(-c2ccc3c(NC(=O)C4CC4)n[nH]c3c2)cc1` [SB-742865], which potency estimated from few doses ([1]; compound concentrations: 100 nM and 1000 nM (sheet 'Samples'), CATDS: 0.24933386454831599) is on record?
The potency estimated from few doses was 1.84 µM.

And the potency estimated from few doses [23]?
Its potency estimated from few doses is 0.107 µM.

And the potency estimated from few doses [24]?
The potency estimated from few doses was 1.44 µM.

With `Cl.Cl.Cl.Fc1ccc(-c2ncn(C3CCNCC3)c2-c2ccnc(Nc3ccccc3)n2)cc1.Fc1ccc(-c2ncn(C3CCNCC3)c2-c2ccnc(Nc3ccccc3)n2)cc1` [SB-238039-R] as the molecule, how does the potency estimated from few doses [25] read?
Its potency estimated from few doses is 0.704 µM.

And the potency estimated from few doses [26]?
Its potency estimated from few doses is 0.873 µM.

What about the potency estimated from few doses [27] of the same molecule?
Its potency estimated from few doses is 0.131 µM.

And the potency estimated from few doses [28]?
Its potency estimated from few doses is 0.00661 µM.

And the potency estimated from few doses [29]?
The potency estimated from few doses was 0.0185 µM.

And the potency estimated from few doses [30]?
Its potency estimated from few doses is 1.18 µM.

And the potency estimated from few doses [31]?
The potency estimated from few doses was 0.747 µM.

And the potency estimated from few doses ([8]; compound concentrations: 100 nM and 1000 nM (sheet 'Samples'), CATDS: 3.3060215115758199E-2)?
The potency estimated from few doses was 1.29 µM.

What about the potency estimated from few doses [32] of the same molecule?
Its potency estimated from few doses is 1.13 µM.

And the potency estimated from few doses [33]?
The potency estimated from few doses was 0.504 µM.

What about the potency estimated from few doses [34] of the same molecule?
The potency estimated from few doses was 0.0327 µM.

What about the potency estimated from few doses [35] of the same molecule?
The potency estimated from few doses was 0.00159 µM.

What about the potency estimated from few doses [36] of the same molecule?
The potency estimated from few doses was 0.27 µM.

What about the potency estimated from few doses [37] of the same molecule?
The potency estimated from few doses was 0.0118 µM.

And the potency estimated from few doses [38]?
Its potency estimated from few doses is 0.206 µM.

What about the potency estimated from few doses [39] of the same molecule?
The potency estimated from few doses was 1.9 µM.

And the potency estimated from few doses [40]?
Its potency estimated from few doses is 0.56 µM.

What about the potency estimated from few doses [41] of the same molecule?
Its potency estimated from few doses is 1.13 µM.

And the potency estimated from few doses [42]?
The potency estimated from few doses was 1 µM.

What about the potency estimated from few doses [43] of the same molecule?
Its potency estimated from few doses is 1.66 µM.

And the potency estimated from few doses [44]?
The potency estimated from few doses was 0.311 µM.
